Measured potencies and affinities stand elsewhere.

In one test the test system is Staphylococcus aureus. Conditions: Concentration 20 uM; ASSAY_TEST Inhibition of Bacterial Growth; detection method Absorption (OD600); MEDIA CAMHB; plate type 384well; NBS; CORNING #3640; time 18 hr.
With `O=C1Nc2ccc(Br)cc2C12NCCc1c2[nH]c2ccccc12` (configuration not stated), the Inhibition (usually the relative decrease from the control value, in per cent) is on record as 8.87%.

In the case of `CCCn1c(CNc2ccccc2O)nc2ccccc21`, the Inhibition worked out at 17.07%.

As for `CC(C)(CN)c1nc(-c2ccc(Cl)c(O)c2)c(-c2ccnc(N)n2)[nH]1.O=C(O)C(F)(F)F.O=C(O)C(F)(F)F`, the Inhibition worked out at 18.2%.

Consider `CC(C)(C)OC(=O)N1CCN(c2cc(-c3ccc(Oc4ccccc4)cc3)n[nH]2)CC1`, for which the Inhibition worked out at 17.78%.

As for `CS(=O)(=O)c1ccccc1C(=O)N(Cc1ccccc1)c1ccccc1`, the Inhibition stood at 14.37%.

Consider `NCCC(O)C(=O)N[C@@H]1C[C@H](N)[C@@H](OC2O[C@H](CN)[C@@H](O)[C@H](O)[C@H]2O)[C@H](O)C1OC1O[C@H](CO)[C@@H](O)[C@H](N)[C@H]1O.O=S(=O)(O)O.O=S(=O)(O)O` (some centres not stated), for which the Inhibition is given as 14.32%.

For `Cc1ccc(Oc2ccc(NC(=O)CNc3ccccc3N3CCCC3=O)cc2)cc1`, the Inhibition is listed as 5.88%.

With `Cc1cc(OCC(=O)NCc2ccccc2)c2cc(Br)ccc2n1`, the Inhibition is 11.48%.

Turning to `Cc1cc(C)nc(-n2nc(C)cc2Nc2ccccc2)n1`, the Inhibition was found to be 9.46%.

Regarding `CNC(=O)C1Cc2ccccc2N1C(=O)Cc1ccc(F)cc1` (configuration not stated), the Inhibition is 16.81%.

For `COc1cc2ncnc(NC3CCN(Cc4ccccc4)CC3)c2cc1OC`, the Inhibition stood at 7.78%.

Take `CC(=O)O.CC(=O)O.Nc1ncnc2c1ncn2[C@@H]1O[C@H](COS(=O)(=O)NC(=O)c2ccccc2O)[C@@H](O)[C@H]1O`: the Inhibition turned out to be 15.68%.

In the case of `COc1cc(C2=NCCN2)ccc1-c1cn(-c2cccc(C3=NCCN3)c2)nn1`, the Inhibition stood at 19.96%.

Consider `CC(Oc1ccccc1)C(=O)Nc1nc(-c2ccccn2)cs1` (configuration not stated), for which the Inhibition was 40.18%.

Turning to `N=C(N)c1ccc(-c2cc(-c3ccccc3)on2)cc1`, the Inhibition is reported as 23.63%.

As for `CN(C)CCNC(=O)N1CCCN(c2ncnc3cc(-c4ccccc4)sc23)CC1`, the Inhibition was determined as 13.78%.

Turning to `O=C(NCc1ccoc1)N1CCN(Cc2ccc3c(c2)OCO3)CC1`, the Inhibition worked out at 17.61%.

Consider `CCOC(=O)c1c(NC(=O)c2c(F)c(F)c(F)c(F)c2F)sc(C(N)=O)c1C`, for which the Inhibition came out at 12.42%.

Turning to `O=S(=O)(c1ccc(Cl)cc1)N1CCN(C(=S)NCc2ccco2)CC1`, the Inhibition stood at 6.19%.

For the molecule `CCOc1ccc2cc(-c3nn(CC4CCN(C)CC4)c4ncnc(N)c34)ccc2c1.Cl`, the Inhibition is listed as 18.54%.

Turning to `COC(=O)C1=C(C)NC(C)=C(C(=O)OC(C)C)C1c1cccc2nonc12` (configuration not stated) [ISRADIPINE], the Inhibition is on record as 3.78%.

Take `Cl.Cn1ccnc1CNCCS(=O)(=O)c1cccc(Nc2ccc(-c3cccc(F)c3)cn2)c1`: the Inhibition is on record as 24.8%.

On to `CN(C(=O)c1cc2c(-c3cncnc3)cccc2[nH]1)c1ccccc1`, for which the Inhibition is 12.46%.

On to `C[C@H](c1ccc2c(c1)CCCC2)N(C)c1ncc2c(N)nc(N)nc2n1`, for which the Inhibition stood at 64.04%.

As to `COc1cccc(OC)c1C(=O)Nc1ccc(Cl)c(-c2nc3ccccc3s2)c1`, the Inhibition was determined as 3.55%.

With `CNc1nnc(Sc2cnn(-c3ccccc3)c(=O)c2Cl)s1`, the Inhibition is listed as 17.43%.

For `Cc1ccc2[nH]c3c(NCCN(C)C)ncnc3c2c1`, the Inhibition was found to be 20.13%.

For `Cc1cc(NCC(C)C)c2[nH]nc(-c3ccccc3)c2n1`, the Inhibition is reported as 14.44%.

On to `COc1cc(Br)cc2cc(C(=O)Nc3cccc(C(F)(F)F)c3)c(=O)oc12`, for which the Inhibition is 7.48%.

`CN1CCN(S(=O)(=O)c2ccc(-c3ccc4c(Nc5ncc(Cl)cn5)ccnc4c3)cc2)CC1`: the Inhibition was found to be 23.03%.

Consider `O=C(c1[nH]nc2c1CCCC2)N1CCN(Cc2ccc3c(c2)OCO3)CC1`, for which the Inhibition amounted to 14.51%.

As for `Nc1ncnc2[nH]nc(Cc3cccc4ccccc34)c12`, the Inhibition was 12.91%.

Consider `CS(=O)(=O)N1CCC(CCn2nc(Cc3cccc4ccccc34)c3c(N)ncnc32)CC1`, for which the Inhibition amounted to 11.8%.

On to `Cc1ccc2cc(C3NC(=O)c4ccccc4N3)c(Cl)nc2c1` (configuration not stated), for which the Inhibition is recorded as 11.87%.

In the case of `CCCCS(=O)(=O)Nc1ccc2cnn(C)c2c1`, the Inhibition is 17.72%.

Turning to `Cc1cc(Cl)ccc1NC(=O)CCc1ccc(S(=O)(=O)NCC(C)C)cc1`, the Inhibition was determined as 6.84%.

The subject of another test is Escherichia coli. Conditions: Concentration 20 uM; ASSAY_TEST Inhibition of Bacterial Growth; detection method Absorption (OD600); MEDIA CAMHB; plate type 384well; NBS; CORNING #3640; time 18 hr.
As for `O=C1Nc2ccc(Br)cc2C12NCCc1c2[nH]c2ccccc12` (configuration not stated), the Inhibition is 4.53%.

In the case of `CCCn1c(CNc2ccccc2O)nc2ccccc21`, the Inhibition worked out at 4.85%.

Turning to `CC(C)(CN)c1nc(-c2ccc(Cl)c(O)c2)c(-c2ccnc(N)n2)[nH]1.O=C(O)C(F)(F)F.O=C(O)C(F)(F)F`, the Inhibition is 12.46%.

For the molecule `CC(C)(C)OC(=O)N1CCN(c2cc(-c3ccc(Oc4ccccc4)cc3)n[nH]2)CC1`, the Inhibition is reported as 7.28%.

Take `CS(=O)(=O)c1ccccc1C(=O)N(Cc1ccccc1)c1ccccc1`: the Inhibition is reported as 5.13%.

With `NCCC(O)C(=O)N[C@@H]1C[C@H](N)[C@@H](OC2O[C@H](CN)[C@@H](O)[C@H](O)[C@H]2O)[C@H](O)C1OC1O[C@H](CO)[C@@H](O)[C@H](N)[C@H]1O.O=S(=O)(O)O.O=S(=O)(O)O` (some centres not stated), the Inhibition came out at 11.24%.

For `Cc1ccc(Oc2ccc(NC(=O)CNc3ccccc3N3CCCC3=O)cc2)cc1`, the Inhibition amounted to 6.72%.

Turning to `Cc1cc(OCC(=O)NCc2ccccc2)c2cc(Br)ccc2n1`, the Inhibition worked out at 7.85%.

For `Cc1cc(C)nc(-n2nc(C)cc2Nc2ccccc2)n1`, the Inhibition worked out at 5.87%.

Turning to `CNC(=O)C1Cc2ccccc2N1C(=O)Cc1ccc(F)cc1` (configuration not stated), the Inhibition was 5.31%.

Take `COc1cc2ncnc(NC3CCN(Cc4ccccc4)CC3)c2cc1OC`: the Inhibition is given as -0.93%.

Consider `CC(=O)O.CC(=O)O.Nc1ncnc2c1ncn2[C@@H]1O[C@H](COS(=O)(=O)NC(=O)c2ccccc2O)[C@@H](O)[C@H]1O`, for which the Inhibition was found to be 5.07%.

As for `COc1cc(C2=NCCN2)ccc1-c1cn(-c2cccc(C3=NCCN3)c2)nn1`, the Inhibition is 14.41%.

`CC(Oc1ccccc1)C(=O)Nc1nc(-c2ccccn2)cs1` (configuration not stated): the Inhibition is -10.82%.

In the case of `N=C(N)c1ccc(-c2cc(-c3ccccc3)on2)cc1`, the Inhibition is reported as 12.9%.

In the case of `CN(C)CCNC(=O)N1CCCN(c2ncnc3cc(-c4ccccc4)sc23)CC1`, the Inhibition is 3.44%.

Consider `O=C(NCc1ccoc1)N1CCN(Cc2ccc3c(c2)OCO3)CC1`, for which the Inhibition is listed as 3.25%.

As to `CCOC(=O)c1c(NC(=O)c2c(F)c(F)c(F)c(F)c2F)sc(C(N)=O)c1C`, the Inhibition was 12.47%.

Turning to `O=S(=O)(c1ccc(Cl)cc1)N1CCN(C(=S)NCc2ccco2)CC1`, the Inhibition was -1.38%.

Turning to `CCOc1ccc2cc(-c3nn(CC4CCN(C)CC4)c4ncnc(N)c34)ccc2c1.Cl`, the Inhibition was determined as 8.02%.

As to `COC(=O)C1=C(C)NC(C)=C(C(=O)OC(C)C)C1c1cccc2nonc12` (configuration not stated) [ISRADIPINE], the Inhibition was -1.04%.

As for `Cl.Cn1ccnc1CNCCS(=O)(=O)c1cccc(Nc2ccc(-c3cccc(F)c3)cn2)c1`, the Inhibition is given as 8.19%.

Consider `CN(C(=O)c1cc2c(-c3cncnc3)cccc2[nH]1)c1ccccc1`, for which the Inhibition was 10.65%.

Turning to `C[C@H](c1ccc2c(c1)CCCC2)N(C)c1ncc2c(N)nc(N)nc2n1`, the Inhibition is 11.2%.

Take `COc1cccc(OC)c1C(=O)Nc1ccc(Cl)c(-c2nc3ccccc3s2)c1`: the Inhibition is reported as -2.89%.

For the molecule `CNc1nnc(Sc2cnn(-c3ccccc3)c(=O)c2Cl)s1`, the Inhibition is -7.26%.

With `Cc1ccc2[nH]c3c(NCCN(C)C)ncnc3c2c1`, the Inhibition was 7.48%.

As for `Cc1cc(NCC(C)C)c2[nH]nc(-c3ccccc3)c2n1`, the Inhibition is 8.23%.

Take `COc1cc(Br)cc2cc(C(=O)Nc3cccc(C(F)(F)F)c3)c(=O)oc12`: the Inhibition came out at 1.89%.

In the case of `CN1CCN(S(=O)(=O)c2ccc(-c3ccc4c(Nc5ncc(Cl)cn5)ccnc4c3)cc2)CC1`, the Inhibition was found to be 2.97%.

As to `O=C(c1[nH]nc2c1CCCC2)N1CCN(Cc2ccc3c(c2)OCO3)CC1`, the Inhibition came out at 7.99%.

For the molecule `Nc1ncnc2[nH]nc(Cc3cccc4ccccc34)c12`, the Inhibition worked out at 7.05%.

As for `CS(=O)(=O)N1CCC(CCn2nc(Cc3cccc4ccccc34)c3c(N)ncnc32)CC1`, the Inhibition is recorded as -2.01%.

In the case of `Cc1ccc2cc(C3NC(=O)c4ccccc4N3)c(Cl)nc2c1` (configuration not stated), the Inhibition came out at 10.17%.

Turning to `CCCCS(=O)(=O)Nc1ccc2cnn(C)c2c1`, the Inhibition is 10.93%.

As for `Cc1cc(Cl)ccc1NC(=O)CCc1ccc(S(=O)(=O)NCC(C)C)cc1`, the Inhibition came out at 9.61%.

These data come from ChEMBL document CHEMBL4513149, “CO-ADD screening of MMV (CH) - MMV compounds” (2021).
